TRPM1 prom inh – inhibitors of MITF-dependent TRPM1 promoter reporter, primary screen, cell-based, SK-MEL-5, single point, luciferase | SK-MEL-5 TRPM1 promoter luciferase, 24 h | inhibition, % at 12.5 µM | hit rate 0.83% among 330,000 | AID 488899, 2010;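 active means mean inhibition across replicates of 60% or more, whatever share of single replicates reaches that level; inconclusive means some that reach 60%, reason not given; inactive means mean inhibition across replicates below 60%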
Shn3 3UTR inh – reduction of Shn3 3'UTR firefly luciferase signal, primary screen, Schnurri-3 inhibitor project, cell-based, Clone20 osteoblasts, set 2 | Clone20 osteoblast Shn3 3'UTR firefly luciferase, 24 h | inhibition, % at 12.5 µM | hit rate 0.52% among 360,000 | AID 588674, 2011;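 active means mean inhibition of at least 75% with every replicate also reaching 75%; inconclusive means mean inhibition at least 75% but some replicate below; inactive means mean inhibition below 75%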;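 further: 0% = median of neutral control wells and 100% = pilot-screen positive control compound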
TROY signal inh – inhibitors of TROY-driven NF-kB signaling, primary screen, Q293 LMP1-TROYcd cells, NF-kB luciferase, uHTS; hit rate 0.98% among 360,000; inhibition, % at 10 µM; Q293 LMP1-TROYcd NF-kB luciferase reporter, 4 h;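 active means compounds whose plate-normalised and pattern-corrected inhibition of the luciferase reporter signal at the single screening dose is 50% or more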
Peg3 prom inh – Peg3 promoter-driven luciferase inhibitors, primary screen, cell-based, HeLa, luciferase luminescence | HeLa PEG-Prom luciferase reporter, overnight | inhibition, % at 20 µM | hit rate 1.7% among 360,000 | AID 588405, 2011;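 active means inhibition of at least 50% at 20 µM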
LMP1 NFkB inh – EBV LMP1-driven NF-kappaB luciferase reporter inhibitors, primary screen, cell-based, luminescence, single point; AID 504558, 2011; hit rate 0.69% among 350,000; LMP1-induced NF-kappaB luciferase reporter cells; inhibition, % at 12.5 µM; in the data active means inhibition above about 41%; inconclusive means no clear call, values can overlap the other calls;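 further: 0% = neutral control wells and 100% = reference inhibitor control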
TWEAK Fn14 block – inhibitors of TWEAK-Fn14 signaling, primary screen, luciferase reporter cells, uHTS; TWEAK-stimulated Fn14 reporter cells, luciferase luminescence, 8 h; inhibition, % at 10 µM; hit rate 2% among 360,000; in the data active means inhibition above about 50%
* = called active by the depositor; ? = inconclusive; / = not tested or not shown; ! = not active in a repeat. Hits are enriched below; roughly 4.1% of the tested compounds scored in any of these assays.

SMILES	TRPM1 prom inh	Shn3 3UTR inh	TROY signal inh	Peg3 prom inh	LMP1 NFkB inh	TWEAK Fn14 block
Cc1ccc(-c2cc(C(=O)N3CCCC3)no2)cc1	8.7	42.7	50.3*	-14.7	22.0	83.1*
CCN1C(=O)/C(=C/c2nc3ccccc3c(=O)n2-c2ccccc2)c2ccccc21	17.2	-31.6	27.1	35.1	1.8	58.4*
CS(=O)(=O)N(CC(=O)Nc1ccc(F)cc1F)C1CCCCC1	9.5	4.0	3.9	7.5	81.6*	-1.6
Nc1ccc(C#Cc2ccc3sc4ccccc4c(=O)c3c2)cc1	-63.4	-145.0	-74.3	-409.4	6.3	-13.7
CCN(CC)CCNC(=O)/C(=C/c1cn(C)c2ccccc12)NC(=O)c1ccc(OC)c(OC)c1	4.2	-7.1	-36.0	-8.8	-0.2	5.3
O=C(NC(c1ccc(F)cc1)c1ccc2ccccc2n1)C1CCN(Cc2ccc3ccccc3n2)CC1 (configuration not stated)	/	-7.2	-3.7	10.1	/	-11.2
CC1(C)CC(=O)C=C(NC2=CC3OC(c4ccccc4)OCC3OC2=O)C1 (configuration not stated)	70.8*	7.3	17.0	63.6*	-23.7	76.2*
Cc1ccc(-n2cccc2/C=C2\C(=N)N3N=C(c4ccco4)SC3=NC2=O)cc1	-9.2	-15.7	9.4	14.4	-6.0	-0.6
O=C(Nc1nc(-c2cccs2)cs1)c1cccc(S(=O)(=O)N2CCCCC2)c1	5.3	/	30.2	-5.8	-1.0	23.1
CCCCNC(=O)CCC(=O)N1CCN(C(c2ccccc2)c2ccccc2)CC1	5.5	-2.3	0.7	15.8	-5.5	3.7
Cc1ccc(CCNC(=O)CN2C(=O)COc3ccc(S(=O)(=O)N4CCOCC4)cc32)cc1	1.3	-19.9	-15.7	3.2	0.1	1.7
C=C1C(=O)[C@@]23[C@H](O)C[C@@H]4C(C)(C)CC[C@H](O)[C@]4(C)[C@@H]2C[C@H](O)[C@@H]1[C@H]3O	42.3	96.7*	10.1	43.4	-12.9	59.8*
Cc1noc(C(=O)NCc2ccccc2)c1Cl	-15.5	-5.4	-10.3	10.1	-2.4	-6.0
O=C(c1cc(-c2cccc(O)c2)on1)N1CCN(C(c2ccccc2)c2ccccc2)CC1	-0.8	43.8	29.5	82.1*	-6.3	35.5
CC(=O)Nc1ccc(/C=C2\CCc3ccccc3C2=O)cc1	-40.3	-7.0	71.4*	-307.8	-21.8	76.0*
NC(=O)c1nnn(Cc2cc(Cl)c(C(=O)c3ccc(Cl)cc3)c(Cl)c2)c1N	/	/	23.6	/	/	30.2
COc1cc(NC(=O)c2ccc(N3CC4CC(C3)c3cccc(=O)n3C4)c(NC(=O)c3ccncc3)c2)cc(OC)c1OC (configuration not stated)	-1.8	-15.7	-4.8	2.7	-8.0	-17.3
O=C(/C=C/c1ccc([N+](=O)[O-])cc1)c1ccccc(=O)c1O	69.2*	58.9	-28.9	107.1*	19.0	71.9*
CCN(CC)S(=O)(=O)c1cc(NC(=O)CSc2nc3c(cc2C#N)C(=O)CC(C)(C)C3)ccc1C	24.8	39.8	45.9	54.0*	16.8	55.4*
O=c1c2cnn(-c3ccccc3)c2nc(-c2ccco2)n1-c1ccccc1	32.2	9.4	16.4	26.9	5.8	54.6*
COc1ccc(CN(C)C(=O)Cn2ccc(N)nc2=O)cc1OC	-6.8	-13.5	4.0	-7.1	17.4	-14.0
CC(C)CCN(C(=O)c1ccncc1)c1c(N)n(Cc2ccccc2)c(=O)[nH]c1=O	4.2	-20.8	-4.5	19.3	0.2	14.6
O=C(NN=C1CCN(Cc2ccccc2)CC1)c1ccccc1	0.4	-10.6	-17.2	5.5	-2.5	-11.8
Cc1cc(C(=O)N/N=C2\CCCC(=O)C2)c(C)n1-c1ccccc1	-25.4	-40.8	74.9*	-51.9	-7.1	42.7
CCCCCC(=O)NN=C1CCN(Cc2ccccc2)CC1	-0.2	-22.5	-3.4	10.1	-7.5	94.1*
SMILES	TRPM1 prom inh	Shn3 3UTR inh	TROY signal inh	Peg3 prom inh	LMP1 NFkB inh	TWEAK Fn14 block
CCCOc1ccc2oc(=O)c3c(c2c1)CCCN3C(=O)CN1CCN(c2ncccn2)CC1	0.7	93.6*	-6.0	14.7	-6.3	-2.0
Cc1c(Cl)cccc1NC(=S)NNc1ncc(C(F)(F)F)cc1Cl	15.4	10.9	48.2	53.7*	14.4	10.4
Cc1ccc(N(CCC#N)C(=O)CSc2nnc3ccccn23)cc1	3.5	-2.9	5.0	-0.4	-7.7	9.7
COc1ccc([C@H]2C[C@@H](n3cc(C4CC4)nn3)[C@H](O)CN2C(=O)c2cccs2)cc1	/	-28.2	-11.6	-12.0	0.6	3.9
O=C1OCC2=C1C(c1ccc3c(c1)OCO3)c1cc3c(cc1O2)OCO3 (configuration not stated)	1.9	-6.8	13.1	23.6	58.9*	1.4
CCN(CC)C(=S)SC1CCCCN(C(=O)c2ccccc2)C1=O (configuration not stated)	9.2	16.5	5.7	21.1	-0.2	-16.4
COc1ccc([C@@H]2C[C@H]3CN(c4ccccc4)C(=O)[C@]34CCCN24)c(OC)c1OC	-11.7	3.8	6.5	-1.6	11.3	-10.4
O=C(COc1ccc(Cl)cc1Cl)NC(=S)N1CCCc2ccccc21	-18.4	0.5	9.8	-44.6	-13.5	57.8*
O=C(COC(=O)CSc1ccccc1)NCCNC(=O)COC(=O)CSc1ccccc1	9.3	-13.4	5.3	-10.5	3.1	-6.9
Cc1ccc(S(=O)(=O)N2CCN(C(=O)CSc3nccn3C)CC2)cc1	-3.7	-8.9	60.2*	-2.8	0.3	-23.3
CC1=CC(=O)C=C/C1=C(/c1ccc(O)cc1C)c1ccccc1S(=O)(=O)O	9.3	-1.4	9.4	79.2*	-13.6	0.4
O=C(N/N=C/c1ccc2c(c1)OCO2)c1ccccn1	2.8	-2.2	38.9	-12.7	27.1	75.8*
O=C(CSc1nnnn1C1CCCCC1)NCCc1ccccc1	-26.4	-12.0	-15.7	-70.8	-1.5	-1.2
CCN(CC)S(=O)(=O)c1cccc(-c2nc3n(n2)Cc2ccccc2-3)c1	16.1	-24.8	-50.1	-116.0	-1.1	3.2
Cc1ccc(-c2cc(-c3ccccc3)no2)cc1	-36.0	-76.5	-25.9	-233.2	-44.1	59.6*
CCCC(C)c1nnc(NC(=O)CCS(=O)(=O)Cc2ccccc2)s1 (configuration not stated)	13.5	0.4	-12.2	33.2	2.8	15.8
COc1ccc(/C=N/NC(=O)c2cc(C)n(-c3ccccc3)c2C)cc1OC	-29.2	4.2	61.6*	-65.1	5.5	14.1
O=C(O)c1ccccc1C(=O)N1CCN(c2ncccn2)CC1	-11.2	-24.3	3.8	-13.0	-0.9	-7.3
